Bioassay records from PubChem.
Hits are enriched below; roughly 2.9% of the tested compounds scored in any of these assays.
ADAM17 inh = inhibitors of human ADAM17; P78536; recombinant ADAM17, EDANS/DABCYL FRET peptide cleavage; inhibition, % at 6.95 µM; actives 0.83% (n = 370,000); AID 720648;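 active means inhibition above the mean of compounds lying between control limits plus 3 SD, set per campaign, cut at about 8.5% in these data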
Target sequence (P78536 215-824 limits assumed): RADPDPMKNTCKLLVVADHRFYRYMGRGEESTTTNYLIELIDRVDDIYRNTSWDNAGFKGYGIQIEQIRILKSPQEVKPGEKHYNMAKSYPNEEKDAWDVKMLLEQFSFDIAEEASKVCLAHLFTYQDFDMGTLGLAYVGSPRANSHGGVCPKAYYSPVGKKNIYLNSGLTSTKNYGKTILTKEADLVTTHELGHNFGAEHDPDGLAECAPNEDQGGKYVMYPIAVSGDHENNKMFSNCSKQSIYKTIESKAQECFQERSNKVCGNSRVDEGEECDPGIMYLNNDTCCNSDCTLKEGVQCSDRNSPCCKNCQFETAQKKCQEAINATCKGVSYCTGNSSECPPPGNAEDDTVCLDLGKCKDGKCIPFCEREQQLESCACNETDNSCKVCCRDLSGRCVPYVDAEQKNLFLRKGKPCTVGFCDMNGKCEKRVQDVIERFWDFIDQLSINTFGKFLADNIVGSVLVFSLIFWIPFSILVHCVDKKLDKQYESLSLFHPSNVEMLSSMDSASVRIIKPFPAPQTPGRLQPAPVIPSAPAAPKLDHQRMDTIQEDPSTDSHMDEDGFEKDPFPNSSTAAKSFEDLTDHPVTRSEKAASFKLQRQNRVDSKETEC
PLC-beta3 inh = blocks human PLC-beta3 enzyme activity; actives 0.18% (n = 370,000); Purified PLC-beta3, fluorogenic substrate, fluorescence; inhibition, % at 12.2 µM; Q01970; in the data active means inhibition above about 11%
KLK7 zymogen act = activators of human kallikrein-7 zymogen; AID 652039; activation, % at 7 µM; purified proKLK7, EDANS-DABCYL substrate fluorescence; 100% is mature enzyme control, 0% vehicle; actives 0.9% (n = 370,000);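 active means activation above the mean of all tested compounds plus 3 SD, computed per campaign excluding outliers beyond control limits, cut at about 13% in these data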
PLC-gamma1 inh = PLC-gamma1 (human) inhibition, primary screen; P19174; purified PLC-gamma1, fluorogenic substrate, fluorescence; inhibition, % at 12.2 µM; actives 0.84% (n = 370,000)
ADAM10 inh = ADAM10 inhibition, QFRET primary screen; recombinant ADAM10, EDANS/DABCYL FRET peptide cleavage, 3 h; AID 720582; actives 0.62% (n = 370,000); O14672; inhibition, % at 7 µM;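 active means inhibition above a per-campaign cutoff equal to the mean of compounds falling between control-based bounds plus 3 SD, cut at about 20% in these data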
PLCg1 ctr = counter-screen for PLC-beta3 inhibitors: inhibitors of human PLC-gamma1. shares compounds with PLC-gamma1 inh. purified PLC-gamma1, fluorogenic substrate, fluorescence. inhibition, % at 12.3 µM. actives 3.1% (n = 3,300). AID 743258
PLCbeta3 conf = human PLC-beta3 inhibition, confirmation. shares compounds with PLC-gamma1 inh. purified PLC-beta3, fluorogenic substrate fluorescence. inhibition, % at 12.3 µM. actives 1% (n = 3,300); in the data active means inhibition above about 11%
Each line names hits and unclear results; the compound was inactive in the other large screens (follow-up assays come after a bar, where shown). Unless noted, no stated cut-off is given here; in the data, active means inhibition above about 9.5%; inactive means the rest.

O=C(CN1C2=NCCCN2c2ccccc21)c1ccc([N+](=O)[O-])cc1	PLC-gamma1 inh 9.6 | PLCg1 ctr inactive | PLCbeta3 conf inactive
O=C(NCCO)C1(C(=O)C2CC2)CC(c2ccccc2C(F)(F)F)=NO1 (stereo not given)	none
CCOC(=O)N1CCN(C(=O)C[C@H]2C[C@@]3(C(=O)OC)C(=C[C@H](C(C)C)O[C@@H]3C3CC3)N(Cc3cccc4ccccc34)C2=O)CC1	none
CN(C)CCCNc1nc(N)c([N+](=O)[O-])c(NCc2ccccc2)n1	PLC-gamma1 inh 9.7 | PLCg1 ctr inactive | PLCbeta3 conf inactive
O=C(Nc1ccc(Br)cc1)C1CCCN(S(=O)(=O)c2cccnc2)C1 (stereo not given)	PLC-beta3 inh 11 | PLCg1 ctr inactive | PLCbeta3 conf inactive
O=c1oc2c(CN3CCCCC3)c(O)ccc2cc1-c1nc2ccccc2[nH]1	none
OCCNc1nc(Nc2ccccc2OC(F)(F)F)nc(N2CCCC2)n1	none
COc1cccc(C(=O)NCCN2CCN(c3ccc(Cl)cc3)CC2)c1	PLC-gamma1 inh 9.9 | PLCg1 ctr inactive | PLCbeta3 conf inactive
COc1cccc(C2c3c(-c4cc(Cl)c(C)cc4O)n[nH]c3C(=O)N2Cc2cccnc2)c1 (stereo not given)	none
N#Cc1ccccc1OCC(=O)NCCNC(=O)COc1ccccc1C#N	none
CCc1cc(C(=O)NC2CCCc3c2cnn3-c2ccc(F)cc2F)no1 (stereo not given)	none
Nn1c(SCc2cn3cc(Cl)ccc3n2)nnc1-c1ccncc1	PLC-gamma1 inh 11 | PLCg1 ctr inactive | PLCbeta3 conf inactive
Cc1cc(C(=O)Nc2ccccc2N2CCCCC2)no1	PLC-gamma1 inh 9.8 | PLCg1 ctr inactive | PLCbeta3 conf inactive
O=C(CSc1n[nH]c(=O)[nH]c1=O)NC1CC1	none
Cn1c(=O)n(Cc2ccc(Cl)cc2)c(=O)c2c1nc1n2CCN1Cc1ccco1	PLC-gamma1 inh 11 | PLCg1 ctr inactive | PLCbeta3 conf inactive
CN(CC1COc2ccccc2O1)C(=O)CSc1nncs1 (stereo not given)	none
CCOCCn1c(C(C)O)nc2ccccc21 (stereo not given)	PLC-gamma1 inh 10 | PLCg1 ctr inactive | PLCbeta3 conf inactive
O=c1[nH]n2c(=O)c3c([nH]c2c1N=Nc1cccc(Cl)c1)CCC3	PLC-gamma1 inh 10 | PLCg1 ctr inactive | PLCbeta3 conf inactive
Cc1ccc(NC(=S)NCc2ccc(Cl)cc2)c(C)c1	PLC-gamma1 inh 11 | PLCg1 ctr inactive | PLCbeta3 conf inactive
Cc1nc2c(OCCC3CCCCC3)cccn2c1N(C)C(=O)CCC1CCCC1	none
O=C(c1cccs1)N1CC[C@H]2[C@H](CCCN2Cc2cc(F)cc(F)c2)C1	none
O=C(COc1ccc(S(=O)(=O)N2CCCC2)cc1Cl)NC1CCCC1	PLC-gamma1 inh 13 | PLCg1 ctr inactive | PLCbeta3 conf inactive
O=C(COc1ncnc2ccccc12)NC1CCS(=O)(=O)C1 (stereo not given)	PLC-gamma1 inh 10 | PLCg1 ctr inactive | PLCbeta3 conf inactive
COc1ccc(N(C(=O)COc2ccccc2)C2C=CS(=O)(=O)C2)c(OC)c1 (stereo not given)	PLC-gamma1 inh 14 | PLCg1 ctr inactive | PLCbeta3 conf inactive
COc1cc(S(=O)(=O)N2CCOCC2)ccc1NC(=O)COC(=O)c1cc(OC)c(OC)c(OC)c1	none
COc1cccc(/C=N/NC(=O)CC2C(=O)NN=C2C)c1OC (stereo not given)	none
Cc1cc(NCCCOC(C)C)n2c(nc3ccccc32)c1C#N	none
C=CCn1c(SCC(=O)C(C)(C)C)nnc1-c1ccc(Cl)cc1	none
COc1ccc(-c2noc3c2-c2nc(C(C)C)sc2CC3)cc1	PLC-gamma1 inh 10.5 | PLCg1 ctr inactive | PLCbeta3 conf inactive
CC(=O)NCCN1C(=O)C2C3c4ccccc4C(c4ccccc43)C2C1=O (stereo not given)	none
O=C(Nc1cccc(S(=O)(=O)c2cccc(NC(=O)c3ccco3)c2)c1)c1ccco1	PLC-gamma1 inh 15 | PLCg1 ctr inactive | PLCbeta3 conf inactive
O=C(NC(=S)Nc1ccc(NC(=O)c2cccs2)cc1)c1ccco1	PLC-beta3 inh 15 | PLCg1 ctr inactive | PLCbeta3 conf inactive
O=C1CCCN2N=C(SCC(=O)N3N=C(c4ccc(Br)cc4)CC3c3ccc(F)cc3)SC2=N1 (stereo not given)	PLC-gamma1 inh 14 | PLCg1 ctr inactive | PLCbeta3 conf inactive
COc1ccc(NC(=O)C2CCN(C(=O)c3cccs3)CC2)cc1	PLC-gamma1 inh 9.6 | PLCg1 ctr inactive | PLCbeta3 conf inactive
N#Cc1ccccc1OCC(=O)NNC(=O)CCC1CCCC1	PLC-gamma1 inh 12 | PLCg1 ctr inactive | PLCbeta3 conf inactive
COC(=O)C1=CN(C(C)C)C=C(C(=O)OC)C1c1cc(Br)c(OC)c(OC)c1	none
NS(=O)(=O)c1cccc(NC(=O)COC(=O)CCSc2ccccc2)c1	none
CCS(=O)(=O)Nc1ccc2c(c1)C(=O)N(C)[C@@H]1CC[C@H](CC(=O)OC)O[C@H]1CO2	none
CCC(CO)Oc1cc(NCc2ccc(Cl)cc2)c2ncn(C(C)C)c2c1 (stereo not given)	none
O=C(Nc1ccccc1)c1ccc(S(=O)(=O)NCc2cccnc2)cc1	PLC-gamma1 inh 10.3 | PLCg1 ctr inactive | PLCbeta3 conf inactive
CCC(Oc1ccccc1)C(=O)NC1C(=O)N2C1SC(C)(C)C2C(=O)O (stereo not given)	none
c1ccc(COc2cccc(-c3cc4nc(NCCCn5ccnc5)ccn4n3)c2)cc1	none
CN(C)S(=O)(=O)c1ccc(C(=O)NCCSc2ccc(Br)cc2)cc1	PLC-gamma1 inh 10 | PLCg1 ctr inactive | PLCbeta3 conf inactive
CC(=O)Nc1ccc(NC(=O)[C@@H]2CCCN2S(=O)(=O)c2ccc3c(c2)OCCO3)cc1	none
CCCCOc1cccc(C(=O)Nc2ccc(N3CCN(CC)CC3)cc2)c1	PLC-beta3 inh 11 | PLCg1 ctr inactive | PLCbeta3 conf inactive
CC1CCN(C(=O)COC(=O)c2ccccc2NC(=O)c2ccco2)CC1	none
CCCCc1ccc(N2C(=NC(=O)C3CCCO3)SC3CS(=O)(=O)CC32)cc1 (stereo not given)	PLC-gamma1 inh 9.6 | PLCg1 ctr inactive | PLCbeta3 conf inactive
CC(C)C[C@H](NC(=O)c1nc[nH]c1C(=O)NCc1ccc(CNC(=O)OC(C)(C)C)cc1)C(=O)OCc1ccccc1	none
CC1(C(=O)NS(=O)(=O)c2ccc(F)cc2F)CCN1C(=O)c1cccc(F)c1 (stereo not given)	PLC-gamma1 inh 12 | PLCg1 ctr inactive | PLCbeta3 conf inactive
CCOC(=O)C1(CCOc2ccccc2)CCN(Cc2ccc(OC)c(O)c2)CC1	PLC-gamma1 inh 10 | PLCg1 ctr inactive | PLCbeta3 conf inactive
COc1ccc(S(=O)(=O)N2CCC(C(=O)NCCc3c[nH]c4ccccc34)CC2)cc1	none
Clc1ccc(Cn2ccc(-c3ccc4c(c3)OCO4)n2)cc1Cl	PLC-beta3 inh 12, PLC-gamma1 inh 19 | PLCg1 ctr inactive | PLCbeta3 conf inactive
O=C(COC(=O)CCSc1ccccc1)Nc1ccc(F)cc1Cl	none
Cc1ccccc1CNC1CCCCC1	PLC-beta3 inh 12 | PLCg1 ctr inactive | PLCbeta3 conf inactive
COC(=O)C1CN(CCO)CCS(=O)(=O)N1Cc1cn(Cc2cccc(Cl)c2)nn1 (stereo not given)	none
